INS-1E GSIS act = GLuc luminescence reporter in INS-1E cells, primary screen for activators of glucose-dependent secretion of insulin; INS-1E GLuc reporter insulin secretion, 2-3 h; activation, % at 16.6 µM; 0.61% of 370,000 active;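 active means lowest replicate activation of at least 40%, so every replicate reaches that level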;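 further: 0% = median of neutral control wells and 100% = median of IBMX positive control wells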
RAD52 anneal inh = blocks human RAD52 DNA annealing; P43351; recombinant RAD52 DNA annealing, FRET fluorescence; 0.46% of 360,000 active; AID 651710; inhibition, % at 18.7 µM;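 active means every replicate showing at least 50% inhibition; inconclusive means mean inhibition at least 50% but not in every replicate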
LGR2 inh = blocks bursicon-induced cAMP signaling via Drosophila LGR2; HEK293 LGR2, CRE-luciferase, bursicon-stimulated, 4 h; inhibition, % at 9.99 µM; 0.35% of 380,000 active; AID 720647;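 active means drop in luminescence signal, shown as inhibition above about 50% in the replicate tests, limit read from the data, passing the limit was not always enough; inconclusive means probably only some replicates passing the limit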;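 further: agonist challenge used bursicon conditioned medium at about half maximal strength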
EWS-Fli inh = inhibitors of EWS/Fli oncoprotein transcriptional activity; inhibition, % at 12.6 µM; A673 NR0B1-luciferase reporter, viability-normalised; 0.67% of 350,000 active;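 active means mean inhibition of at least 50% after viability correction, with every replicate also passing that limit; inconclusive means mean reaches 50% but only one of two replicates passes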;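 further: firefly luciferase signal divided by Alamar Blue viability fluorescence both relative to DMSO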
RAD54 inh = blocks human RAD54 Holliday junction branch migration. AID 602329. 0.14% of 360,000 active. inhibition, % at 10.4 µM. FAM/BHQ fluorescence. Q92698;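 active means mean normalized replicate activity at least 40 and at least half of replicates scoring 40 or more; inconclusive means only one of the two criteria met; inactive means mean below 40 and under half of replicates reaching 40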;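 further: 0% = median of neutral control wells and 100% = median of positive control wells; inhibitors cause a drop in the FAM fluorescence signal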
Target sequence (Q92698 whole entry, looked up): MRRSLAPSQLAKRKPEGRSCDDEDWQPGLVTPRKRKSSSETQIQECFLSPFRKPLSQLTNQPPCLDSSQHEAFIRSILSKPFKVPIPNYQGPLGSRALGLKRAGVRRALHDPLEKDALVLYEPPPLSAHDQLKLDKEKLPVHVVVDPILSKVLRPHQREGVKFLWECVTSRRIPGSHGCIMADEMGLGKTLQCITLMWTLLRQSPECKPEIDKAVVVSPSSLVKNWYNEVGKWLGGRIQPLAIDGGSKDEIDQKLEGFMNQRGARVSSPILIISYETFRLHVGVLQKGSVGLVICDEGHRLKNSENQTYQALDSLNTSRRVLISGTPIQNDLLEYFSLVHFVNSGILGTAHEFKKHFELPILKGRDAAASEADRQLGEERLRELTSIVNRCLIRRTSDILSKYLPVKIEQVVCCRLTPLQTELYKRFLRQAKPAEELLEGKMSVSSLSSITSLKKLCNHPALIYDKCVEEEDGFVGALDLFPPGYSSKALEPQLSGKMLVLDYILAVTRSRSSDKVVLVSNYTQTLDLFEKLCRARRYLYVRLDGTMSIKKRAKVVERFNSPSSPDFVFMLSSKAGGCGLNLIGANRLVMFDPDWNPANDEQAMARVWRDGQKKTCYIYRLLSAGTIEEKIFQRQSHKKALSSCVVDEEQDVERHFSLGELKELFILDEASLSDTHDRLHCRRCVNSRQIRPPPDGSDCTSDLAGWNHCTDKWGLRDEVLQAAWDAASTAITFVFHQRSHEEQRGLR
F508del corr = correctors of CFTR F508del function in bronchial epithelial cells. 0.36% of 350,000 active. CFBE cells, YFP halide quenching; stimulated with forskolin plus potentiator P3; % fluorescence drop versus neutral controls. activity (quench increase), % at 7.58 µM;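 active means mean added fluorescence quench of at least 8% versus neutral control, with both replicates also reaching 8%; inconclusive means only one of the mean or replicate conditions met; inactive means mean below 8% and not both replicates reaching 8%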;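 further: cells transiently co-express mutant CFTR-F508del with the halide-sensitive YFP; corrector assay measuring rescue of mutant channel to the surface after 24 h compound exposure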
Active calls of the source: *; i = inactive; ? = inconclusive; / = no result shown; ! = a repeat was not active. Most compounds without a hit are left out; they make up all but 1.8% or so of the library.

SMILES | INS-1E GSIS act | RAD52 anneal inh | LGR2 inh | EWS-Fli inh | RAD54 inh | F508del corr
O=C(Nc1c2ccccc2nc2ccccc12)C(Cl)(Cl)Cl | / | / | / | / | 83* | /
O=C(Nc1cc(C(F)(F)F)ccc1N1CCOCC1)c1cccc(S(=O)(=O)N2CCOCC2)c1 | / | -7 | -19 | 1 | 5 | -2
CC(C)n1cc(/C=C/c2cc[n+](C)cc2)c2ccccc21 | -32 | i | 6 | 9 | i | 9.2*
COc1ccc(OC)c(-c2cnc(OC(C)(C)C)nc2OC(C)(C)C)c1 | 3 | 3 | 24 | 71* | -5 | 14*
CCCCC(=O)N(C)c1c(C)nc2ccc(C(=O)N3CCCCC3)cn12 | -17 | 3 | 100* | 2 | 0 | -1
O=C(COc1nncc2ccccc12)NCC(F)(F)F | 44* | -3 | 27 | 0 | / | -1
O=c1[nH]c(CNCc2cccnc2)nc2ccccc12 | 6 | -12 | -5 | 5 | / | -1
Cc1ccc(S(=O)(=O)N(C)C)cc1NC(=O)CSc1ncc(C(F)(F)F)cc1Cl | -26 | -5 | 2 | 6 | / | 1
COc1ccc(CN(C)C(=O)c2cc(-c3ccc(OC)c(OC)c3)nc3ccccc23)c(OC)c1 | 58* | -5 | -26 | / | -3 | 3
CCOc1ccc(C(=O)OCCN(CC)CC)cc1 | / | / | / | / | -4 | /
CSc1ccc(S(=O)(=O)N2c3ccccc3CC2C)cc1 (centres undefined) | -31 | 1 | 12 | 51* | 3 | ?
CN(C)S(=O)(=O)c1cccc(NC(=O)COc2ccccc2C(=O)Nc2ccccc2)c1 | -22 | -2 | 45* | 13 | -14 | 2
CCOCC(=O)NC1CCc2cc(OC(=O)COCC)c(OC)c(OC)c2-c2ccc(SC)c(=O)cc21 (centres undefined) | -18 | 10 | 14 | 53* | / | -1
CN1C(=S)N(c2ccccc2)C(=O)/C1=C/c1cccs1 | 68* | / | -9 | / | / | /
CCc1c(C)nc(Nc2nc(C)c3cc(OC)ccc3n2)[nH]c1=O | / | / | / | / | 8 | /
O=[N+]([O-])c1ccc(C(O)CN2CCN(Cc3ccccc3)CC2)cc1 (centres undefined) | 19 | -9 | 1 | -8 | 9 | -2
CCNC(=S)NNC(=O)CC(C)C | 17 | -8 | 11 | 3 | / | 9.5*
COc1ccc(C(=S)N2CCOCC2)cc1OC(=O)c1cc(OC)c(OC)c(OC)c1 | 17 | -16 | -3 | 12 | -4 | -1
O=C1CC(C(=O)N2CCCc3ccccc32)CN1c1ccc(F)cc1 (centres undefined) | -3 | -16 | 0 | -18 | -8 | 3
COc1cccc(F)c1C(C[N+](=O)[O-])c1c(N)n(C)c(=O)n(C)c1=O (centres undefined) | / | -9 | 64* | 36 | -1 | -5
CCOC(=O)c1cnc2c(CC)cccc2c1NCCN1CCOCC1 | 13 | 2 | -7 | 4 | 11 | 5
N#Cc1ccccc1Cn1cc(/C=C/[N+](=O)[O-])c2ccccc21 | 14 | -34 | 69* | 15 | 3 | /
COc1cc2c(c(OC)c1OC)-c1ccc(OC)c(=O)cc1[C@@H](NC(C)=O)CC2 | 14 | -15 | -16 | 63* | 1 | -2
COc1ccc(C(=O)NCC(=O)OCCCOC(=O)CNC(=O)c2ccc(OC)c(OC)c2)cc1OC | -3 | 1 | -4 | 3 | 3 | 0
C[C@@H]1CCCCO[C@@H](CN(C)Cc2ccc3c(c2)OCO3)[C@H](C)CN([C@@H](C)CO)C(=O)c2cc(NC(=O)Nc3ccc(C(F)(F)F)cc3)ccc2O1 | 15 | 51* | 10 | -1 | 7 | -2
SMILES | INS-1E GSIS act | RAD52 anneal inh | LGR2 inh | EWS-Fli inh | RAD54 inh | F508del corr
CCN1CCN(CCCNC(=O)c2ccc3c(c2)N(Cc2ccccc2)CCS3)CC1 | 43* | 32 | 5 | 11 | 12 | -2
CCN(CC)CCN(C(=O)/C=C/c1cccs1)c1nc2ccc(F)cc2s1 | -20 | -2 | -3 | -26 | -1 | 2
Cc1cc(C(=O)OCC(=O)NCc2ccccc2)c2ccccc2n1 | 67* | -13 | -11 | 1 | 12 | -3
COc1ccc(CCN(C)C(=O)c2oc3ccccc3c2C)cc1OC | 105* | -9 | -15 | 10 | 7 | 0
CCCCOc1ccc(C2C3CN(C(=O)OCC)CC=C3C(C#N)=C(N)C2(C#N)C#N)cc1OC (centres undefined) | -29 | -45 | 12 | 3 | -17 | -2
CCn1cnc2sc(C(=O)Nc3ccc4c(c3)OCO4)c(C)c2c1=O | / | / | / | / | 6 | /
CC(C)c1ccc(NC(=O)Nc2nc(C(N)c3ccccc3)cs2)cc1 (centres undefined) | / | -87 | 94* | 1 | 1 | 0
CC(=O)c1ccc(NC(=O)COC(=O)c2c3c(nc4ccccc24)/C(=C\c2cccs2)CCC3)cc1 | 5 | -28 | 22 | -8 | / | 9.1*
O=C(CSc1nnc(Cc2cccs2)n1-c1ccccc1)Nc1ccc2c(c1)OCCO2 | 8 | / | 4 | / | 8 | /
COc1ccc(-c2nnc(-c3cccs3)o2)cc1OC | 73* | / | -52 | / | -7 | /
Cc1ccc(-n2c(C)nc3ncnc(-c4ccccc4)c32)cc1 | 6 | -10 | 1 | 2 | / | 3
Cc1cccc(-c2cc3nc(C)cc(NCCCN(C)C)n3n2)c1 | / | / | / | / | 28 | /
NC(c1csc(NC(=O)Nc2ccc(OC(F)(F)F)cc2)n1)C1CCCCC1 (centres undefined) | -1 | 50 | 16 | 55* | -2 | 4
COc1ccc(OC)c(NC(=O)c2cc3c(Cl)nc4ccccc4c3s2)c1 | 52* | / | -10 | / | / | /
COCC#Cc1cnc2c(c1)C(=O)N([C@H](C)CO)C[C@@H](C)[C@H](CN(C)C(=O)Nc1cc(F)ccc1F)O2 | 1 | -11 | 12 | 1 | -3 | 0
CC(=O)c1c(O)c2ccccc2n(C(C)C)c1=O | 0 | -11 | 4 | 6 | 1 | 1
COc1ccc(NC(=O)CSc2ncnc3c2sc2ccccc23)c(OC)c1 | 58* | / | -11 | / | / | /
Cn1c(/C(C#N)=C/c2ccc(O)cc2)nc2ccccc21 | 42* | -22 | -37 | -35 | 16 | 2
CNc1cncc(-c2cc(OC)ccc2OC)n1 | -2 | -14 | 2 | -7 | 5 | 2
CCOc1ccc(NC(=O)Nc2ccc3nsnc3c2)cc1 | -4 | -9 | -37 | -60 | 3 | 2
N#Cc1ccc(-c2ccc(C3[C@@H]4CN(C(=O)C5CCC5)C[C@H]3N4)cc2)cc1 (some centres undefined) | -6 | 25 | 70*! | -4 | / | 10*!

Source: PubChem (Broad Institute)
